According to PubChem BioAssay AID624414 (National Center for Advancing Translational Sciences (NCATS), 2012):
In all, about 410,000 compounds went through this assay and about 480 (0.12%) were called active. Shown is part of a subset that was picked to be rich in actives. A number with no mark means an inactive call. Cut-off read from the data, not from the text of the source: active = activation above about 50%; inconclusive = mostly about 30% to 49%; inactive = weaker than that.

What follows are compounds tested against Mucolipin-1 (Homo sapiens) (UniProt Q9GZU1) (assay: qHTS for Agonists of the Human Mucolipin Transient Receptor Potential 1 (TRPML1)). Conditions: TRPML1-expressing cells, Ca2+ dye fluorescence, FDSS; hits give high values.
Chain of Mucolipin-1 (Homo sapiens) (Q9GZU1 whole entry, looked up, the tested form may be a part): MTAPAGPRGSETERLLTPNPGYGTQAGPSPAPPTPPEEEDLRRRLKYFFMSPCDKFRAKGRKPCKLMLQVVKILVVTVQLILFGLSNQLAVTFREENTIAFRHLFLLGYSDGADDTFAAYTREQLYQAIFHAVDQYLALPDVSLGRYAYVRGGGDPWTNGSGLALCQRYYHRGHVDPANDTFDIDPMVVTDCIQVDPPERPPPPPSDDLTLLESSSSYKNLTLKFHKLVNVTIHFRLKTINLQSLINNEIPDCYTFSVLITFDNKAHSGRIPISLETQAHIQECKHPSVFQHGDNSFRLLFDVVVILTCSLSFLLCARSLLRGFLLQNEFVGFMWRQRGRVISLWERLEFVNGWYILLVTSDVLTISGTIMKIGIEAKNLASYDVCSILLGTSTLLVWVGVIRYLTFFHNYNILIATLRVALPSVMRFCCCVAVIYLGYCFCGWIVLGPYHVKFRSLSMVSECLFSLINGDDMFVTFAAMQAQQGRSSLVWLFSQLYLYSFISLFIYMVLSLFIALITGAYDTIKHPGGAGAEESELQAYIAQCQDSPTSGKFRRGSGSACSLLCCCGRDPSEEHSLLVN
Text: Mutations of human Mucolipin transient receptor potential 1 (TRPML1) cause type IV mucolipidosis (ML4), a devastating neurodegenerative disease in young children. […] Currently, there is no treatment for ML4. […] Under physiological conditions, TRPMLs regulate membrane trafficking by transducing information about PI(3,5)P2 levels into changes in juxtaorganellar Ca2+, thereby triggering membrane fusion/fission events in the late endocytic pathways (endolysosomal trafficking). In addition, TRPML1 mediates release of Fe2+ from late endosomes and lysosomes, which is essential for cellular iron metabolism. Thus, impaired ion (Ca2+ and Fe2+) homeostasis underlies lysosomal dysfunction and ML4 phenotypes. In ML4 cells, the problem is twofold. First, defective Ca2+-dependent membrane trafficking due to TRPML1-deficiency causes accumulation of lipids and other bio-materials in the lysosome. The second strike comes from the lysosomal iron overload (due to impairment of TRPML1's Fe2+ conductivity), which converts the accumulated materials into the nondegradable (resistant to lysosomal degradation) lipofuscin (also called aging pigment) in the lysosome. Lipofuscin accumulation dramatically compromises the functions of lysosomes.
Niemann-Pick type C (NPC) disease is another lysosome storage disease (LSD) with severe neurodegeneration during the childhood. Currently, there is no cure for NPC. […] Thus, TRPML1 is likely to be an essential regulator of lysosome ion homeostasis. We specifically hypothesize that stimulating TRPML1's Fe2+/Ca2+ channel activity in the lysosome using synthetic agonists can alleviate neurodegeneration associated with ML4 or NPC.
To this end, a high throughput screen was developed in a miniaturized format to screen against the Molecular Libraries Small Molecule Repository (MLSMR) to find small molecules that act either as inhibitors or agonist against the TRPML1 channel.
NIH Chemical Genomics Center [NCGC]
NIH Molecular Libraries Probe Centers Network [MLPCN]
Assay Submitter (PI): Haoxing Xu, University of Michigan Ann Arbor
TRPML1-DL cells are dissociated from flasks, counted and, brought up to a density of 500,000 cells per mL of media containing a 1X Tet inducer. Using a Multidrop Combi, 3uL of this cell solution is dispensed to each well of a 1536 TC treated, black, clear bottom hi base plate for a final cell density of 1,500 cells per well. The assay plates are incubated overnight (approximately 16 hours) at 37 degrees C and 5% CO2. Using a Multidrop Combi, 2uL of ABD Ca8 no wash dye plus quencher is added to each well. The assay plates incubate at room temperature in the dark for 45-90 minutes. The assay plate is read on the FDSS using the following protocol: 10 second baseline read, 23nL of compounds and controls are added using 1536 pintool, agonist read for 110 seconds, 1 uL EC80 addition (4uM final 54-4 diluted in media), antagonist read for 110 seconds.
Note: 0% is about no effect.

Compound	activation
C=COC(=O)N1CCN(/[N+]([O-])=N/Oc2ccc([N+](=O)[O-])cc2[N+](=O)[O-])CC1	1.19%
Cc1cc(=O)n(CC(=O)Nc2cccc([N+](=O)[O-])c2)c(-n2nc(C)cc2C)n1	1.21%
O=C(C[n+]1ccncc1)c1ccc2c(c1)CCCC2	-0.708%
O=C(Nc1ccccc1)c1ccccc1OCc1ccccc1	0.0539%
CCCCCCCNc1ccc(/C=C/c2ccnc3ccccc23)cc1	6.43%
Cc1cc(C)cc(NC(c2nnc(-c3cccc(F)c3)o2)c2ccc(F)cc2Cl)c1 (stereo unspecified)	0.152%
Cc1cccc(N2CCN(C(=O)CCn3c(=O)c4cccn4c4cccnc43)CC2C)c1 (stereo unspecified)	0.62%
Cc1[nH]c2ccccc2c1C(=O)C(=O)N(C)c1ccccc1	-0.513%
CN1CCN(/[N+]([O-])=N/Oc2ccc([N+](=O)[O-])cc2[N+](=O)[O-])CC1	1.19%
COCCn1c(N)c(NCc2ccccc2)c(=O)[nH]c1=O	1.47%
Cc1ccc(Cl)cc1N(C)C(=O)C1CCCN(c2ncnc3onc(-c4ccc(F)cc4)c23)C1 (stereo unspecified)	0.938%
CCN(CC)c1ccc2cc(C(N)=O)/c(=N\NC(=O)c3ccncc3)oc2c1	81% (active)
Clc1cccc[n+]1CCCC[n+]1ccccc1Cl	-0.384%
CCOc1ccccc1NC(=O)Cn1nnc(C(=O)Nc2ccc(C)c(C)c2)c1N	1.55%
COC(=O)C1=C(C(=O)OC)[C@@H]2N(Cc3ccccc3)c3ccccc3[C@@]23C[C@@H](C(=O)OC)N(S(=O)(=O)c2ccc(C(F)(F)F)cc2)C3=N1	-0.417%
O=C1O/C(=C\c2ccc(O)cc2)C(O)=C1c1ccc(O)cc1	-0.353%
CC1CC(C)CN(c2oc(-c3ccc(OCc4ccc(Cl)cc4)cc3)nc2C#N)C1 (stereo unspecified)	-0.254%
COCC(C)NS(=O)(=O)c1ccc(N2CCCCS2(=O)=O)cc1 (stereo unspecified)	-0.459%
CC(C)(C)OC(=O)N1CCC(c2c(C(=O)N3CCN(c4cccc(Cl)c4)CC3)cnn2-c2cccc(Cl)c2)CC1	69.8% (active)
Cc1cc2nc3c(=O)n(Cc4ccccc4)c(=O)[nH]c3nc2cc1N	94.8% (active)
CSc1n[nH]c(-c2ccco2)n1	-0.16%
C=C1C=C(C(F)F)n2ncc(C(=O)NCCc3ccccc3OC)c2N1	-1.28%
CCOC1=C2[C@@H](CN(S(=O)(=O)c3ccc(C)cc3)[C@H]2c2ccccc2F)[C@H]2C(=O)N(Cc3ccccc3)C(=O)[C@H]2C1	1.29%

Compound	activation
Cc1cccc(CN2Cc3cccc4c3[C@H](C=CC4)CC2=S)c1	-0.678%
O=C1COc2ccc(-c3csc(-c4ccc(Cl)cc4)n3)cc2N1	-0.602%
Oc1ccc(Cl)cc1C1C=C(c2ccc3c(c2)OCO3)NC(c2c(F)cccc2Cl)N1 (stereo unspecified)	0.805%
CC(=O)c1ccc(NS(=O)(=O)c2ccc(-c3cc(C)no3)s2)cc1	-0.182%
O=C(Nc1cccc2cccnc12)C(F)(F)F	1.01%
COc1ccc(C2/C=C\CN(C(=O)c3ccc(C)cc3)C(Cc3ccccc3)C(=O)N2Cc2ccc(F)cc2)cc1 (stereo unspecified)	0.118%
CS(=O)c1ccc(/C=C2\C=Cc3ccccc32)cc1 (stereo unspecified)	-0.666%
CN(C)c1ccc(NC(=O)CSc2nc(-c3ccco3)cc(C(F)(F)F)n2)cc1	0.776%
CC(C)OCCCn1c(SCC(=O)c2ccccc2)nc2c(sc3ccccc32)c1=O	0.121%
CCn1c2ccccc2c2cc(CN3CCN(Cc4cccc(Cl)c4)CC3)ccc21	1.83%
NC(=O)c1ccc(NC(=O)COC(=O)c2c3c(nc4ccccc24)/C(=C\c2ccc4c(c2)OCO4)CCC3)cc1	96% (active)
CN(C)c1ccc(/C=c2\[nH]c(=O)/c(=C/c3ccc(N(C)C)cc3)[nH]c2=O)cc1	0.206%
Nc1ccc(/C=C/c2ccnc3ccccc23)c([N+](=O)[O-])c1	17.6%
COc1ccc(Cl)cc1NC(=O)c1sc2nc3c(cc2c1N)CN(C)CC3	1.12%
COc1ccc(S(=O)(=O)c2c(Nc3cccc(Cl)c3)sc(C(=O)c3ccccc3)c2N)cc1	14.6%
CN(C)c1ccc(/C=C/c2c3ccccc3nc3ccccc23)cc1	0.354%
CCCCC(CCCC)c1ccc(C=Nc2ccc(/C=C/c3ccnc4ccccc34)cc2)cc1	5.8%
COc1ccccc1C(c1nnnn1CC1CCCO1)N1CCN(c2ccccc2)CC1 (stereo unspecified)	1.14%
COC(=O)C(CC(C)C)NS(=O)(=O)c1cc(Br)ccc1Br (stereo unspecified)	1.9%
CN(C)c1ccc(/C=C/c2sc3ccccc3[n+]2CCCCBr)cc1	6.96%
O=C(Cc1ccc(Cl)cc1)Nc1ccc2nn(-c3ccc(Cl)cc3)nc2c1	-0.688%
O=C(O)C1=C/C(=C/C=[N+]2c3cc(O)c(O[C@H]4OC(CO)[C@@H](O)[C@@H](O)[C@@H]4O)cc3C[C@@H]2C(=O)[O-])C[C@H](C(=O)O)N1 (stereo partly specified)	-0.0321%
CC1(C)C=Cc2c(ccc(C(=O)/C=C/c3ccccc3)c2O)O1	19.2%
